In PubChem BioAssay (EPA / NIEHS):
Inconclusive results are not listed. Calls of active or inactive are those of the source. How the source made its calls, unless noted: active means hit-call score of the fitted dose curve at least 0.9, where 1 is the maximum; inconclusive means response in the unintended direction; inactive means score below 0.9.

Columns and labels:
[1] = target: Estrogen receptor (Homo sapiens) (UniProt P03372); assay: CCTE_Deisenroth_AIME_96WELL_LUC_Active: CCTE's 96-well Estrogen Receptor Transactivation Assay with AIME metabolic competence (ERTA luciferase; metabolism positive), Deisenroth Lab (AID 2284023)
Chain of Estrogen receptor (Homo sapiens) (P03372 whole entry, looked up): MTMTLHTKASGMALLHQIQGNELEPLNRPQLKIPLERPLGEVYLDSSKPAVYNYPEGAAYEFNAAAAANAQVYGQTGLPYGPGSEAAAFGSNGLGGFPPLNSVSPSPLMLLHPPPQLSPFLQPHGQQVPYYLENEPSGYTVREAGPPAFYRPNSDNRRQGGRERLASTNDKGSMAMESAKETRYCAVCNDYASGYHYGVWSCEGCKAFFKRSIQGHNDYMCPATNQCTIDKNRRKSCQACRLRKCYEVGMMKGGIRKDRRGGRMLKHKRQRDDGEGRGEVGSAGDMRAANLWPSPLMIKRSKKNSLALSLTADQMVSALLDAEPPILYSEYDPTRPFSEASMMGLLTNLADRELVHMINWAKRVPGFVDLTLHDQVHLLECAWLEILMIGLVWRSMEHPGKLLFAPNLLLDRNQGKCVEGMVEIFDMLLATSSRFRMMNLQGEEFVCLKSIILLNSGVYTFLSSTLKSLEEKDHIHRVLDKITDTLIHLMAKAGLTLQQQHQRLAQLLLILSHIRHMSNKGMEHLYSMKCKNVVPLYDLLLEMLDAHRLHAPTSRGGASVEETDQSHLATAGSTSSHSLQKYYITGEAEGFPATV
Summary of the method: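 Chemicals pre-incubated 2 h with alginate-immobilized phenobarbital/beta-naphthoflavone-induced male Sprague Dawley rat liver S9, then medium transferred to VM7Luc4E2 cells for 24 h luciferase read-out. 10-point series 0.002 - 200 uM; fitted relative to 17beta-estradiol.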

[2] = target: Estrogen receptor (Homo sapiens) (UniProt P03372); assay: CCTE_Deisenroth_AIME_96WELL_LUC_Inactive: CCTE's 96-well Estrogen Receptor Transactivation Assay without AIME metabolic competence (ERTA luciferase; metabolism negative), Deisenroth Lab (AID 2284025)
Summary of the method: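 VM7Luc4E2 breast cells, luciferase read 24 h after dosing with medium pre-incubated 2 h on alginate-water lids (metabolism negative). 10-point series 0.002–200 uM, single technical replicate, n≥4; fit relative to 17beta-estradiol.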

[3] = CCTE_Deisenroth_AIME_96WELL_CTox_Active: Cytotoxicity Assessment (CTOX) in CCTE's 96-well Estrogen Receptor Transactivation Assay with AIME metabolic competence (metabolism positive), Deisenroth Lab (AID 2284028)
Summary of the method: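 Chemicals (0.002–200 uM) were first incubated 2 h with alginate-immobilized phenobarbital/beta-naphthoflavone-induced male rat liver S9; conditioned medium then went onto VM7Luc4E2 cells for 24 h, with viability read by protease-substrate fluorescence, fitted bidirectionally.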

[4] = CCTE_Deisenroth_AIME_96WELL_CTox_Inactive: Cytotoxicity Assessment (CTOX) in CCTE's 96-well Estrogen Receptor Transactivation Assay without AIME metabolic competence (metabolism negative), Deisenroth Lab (AID 2284029)
Summary of the method: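 Chemicals (0.002 - 200 uM, 10 points) incubated 2 h with alginate-water microspheres (no S9), then medium moved onto VM7Luc4E2 cells for 24 h. Viability by protease-substrate cleavage to fluorescent probe; bidirectional fitting.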

[5] = test system: Brachyury (BRA) Protein Expression, Deisenroth Lab, TBXT (gene 6862); assay: CCTE_Deisenroth_DEVTOX-GLR_legacy_Bra: (Legacy) CCTE's DevTox GLR-Endo Assay Evaluation of Brachyury (BRA) Protein Expression, Deisenroth Lab (AID 2284329; active means hit-call score of the fitted dose curve at least 0.9, where 1 is the maximum; inactive means score below 0.9)
Summary of the method: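 RUES2-GLR human pluripotent cells are differentiated for 48 h and receive two chemical exposures 24 h apart, at 10 concentrations from 1 nM to 200 uM. Cells are fixed, nuclei stained and imaged. Bra+ cells are those with mean Bra intensity over 5x BMAD above the pluripotent control median, expressed as a percentage of cell count, after subtracting the 0.2% DMSO control median.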

[6] = CCTE_Deisenroth_DEVTOX-GLR_legacy_CellCount: (Legacy) Viability Assessment in CCTE's DevTox GLR-Endo Assay, Deisenroth Lab (AID 2284331; active means hit-call score of the fitted dose curve at least 0.9, where 1 is the maximum; inactive means score below 0.9); conditions: actives raise or lower the signal
Summary of the method: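 Human pluripotent RUES2-GLR cells differentiated 48 h with two 24-h-interval exposures, 10-point 1 nM–200 uM series, 0.2% DMSO. Fixed nuclei counted by high-content imaging (5 fields/well); bidirectional fit vs DMSO, n≥4.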

[7] = test system: SRY-box transcription factor 17 (SOX17) Protein Expression, Deisenroth Lab, SOX17 (gene 64321); assay: CCTE_Deisenroth_DEVTOX-GLR_legacy_Sox17: (Legacy) CCTE's DevTox GLR-Endo Assay Evaluation of SRY-box transcription factor 17 (SOX17) Protein Expression, Deisenroth Lab (AID 2284341; active means hit-call score of the fitted dose curve at least 0.9, where 1 is the maximum; inactive means score below 0.9); conditions: actives raise or lower the signal
Summary of the method: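 RUES2-GLR human pluripotent cells differentiated toward endoderm for 48 h, dosed twice at 24 h intervals (1 nM–200 uM, 10 points). Imaging gives % SOX17+ cells (intensity >5x BMAD above pluripotent control median); bidirectional fit versus 0.2% DMSO.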

[8] = test system: SRY-box transcription factor 2 (SOX2) Protein Expression, Deisenroth Lab, SOX2 (gene 6657); assay: CCTE_Deisenroth_DEVTOX-GLR_legacy_Sox2: (Legacy) CCTE's DevTox GLR-Endo Assay Evaluation of SRY-box transcription factor 2 (SOX2) Protein Expression, Deisenroth Lab (AID 2284346; active means hit-call score of the fitted dose curve at least 0.9, where 1 is the maximum; inactive means score below 0.9)
Summary of the method: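 RUES2-GLR human pluripotent cells were differentiated for 48 h with two chemical doses 24 h apart, over 1 nM-200 uM. Sox2+ cells were those above 5x BMAD of the endoderm-control median; percent Sox2+ minus the 0.2% DMSO median was used, from n=4 replicates.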

## COc1ccc(C=Cc2ccc(OC)cc2)cc1
[1]
  outcome: inactive
[2]
  outcome: inactive
[3]
  outcome: inactive
[4]
  outcome: inactive

## NC(=O)c1ccc(-c2nc(-c3ccc4c(c3)OCO4)c(-c3ccccn3)[nH]2)cc1
[5]
  outcome: inactive
[6]
  outcome: inactive
[7]
  outcome: inactive
[8]
  outcome: inactive

## c1ccc(CCCc2ccccc2)cc1
[1]
  outcome: inactive
[2]
  AC50: 37.4 µM (active)
[3]
  outcome: inactive

## CC/C(=C(\c1ccc(O)cc1)c1ccc(OCCN(C)C)cc1)c1ccccc1
[3]
  AC50: 57.8 µM (active)
[4]
  AC50: 57.6 µM (active)
